Measurements as given in publication PMC11995724, “Antibiotic target discovery by integrated phenotypic and activity-based profiling of electrophilic fragments” (Cell chemical biology, 2025).
The campaign covered roughly 3,200 compounds. About 75 (2%) showed an effect of 50% or more. Many of the other results were omitted from the sample, so strong results are more common in it than they were.

Tested on: T1, S. aureus MSSA476
T1 construct: MSSA476
Set-up: species or system S. aureus MSSA476 (TSB) or V. cholerae SAD30 (LB); 384-well bacterial growth screen at 25 uM, OD600 relative to DMSO control
Conditions: relative growth, OD600, TSB; 25 µM; inhibitor

Structure (SMILES) | % of control remaining
O=C(CCl)N1c2ccccc2Sc2ccc(Cl)cc21 [4-N07, 2-chloro-1-(2-chloro-10H-phenothiazin-10-yl)ethan-1-one] | 3.049%
Cc1ccc(C=C(C#N)C(=O)Nc2nccs2)s1 [8-P13, 2-cyano-3-(5-methylthiophen-2-yl)-N-(1,3-thiazol-2-yl)prop-2-enamide] | 93.61%
COc1cc(C)c(C=C(C#N)C(=O)Nc2ccc(C)cc2)cc1C(C)C [9-C04, 2-cyano-3-[4-methoxy-2-methyl-5-(propan-2-yl)phenyl]-N-(4-methylphenyl)prop-2-enamide] | 99.176%
CC(Cl)C(=O)Nc1sc(-c2ccccc2)cc1C(N)=O (stereo not shown) [4-H13, 2-(2-chloropropanamido)-5-phenylthiophene-3-carboxamide] | 58.3135%
N#Cc1ccc(C(=O)CCl)cc1 [10-F10, 4-(2-chloroacetyl)benzonitrile] | 52.5%
C=CC(=O)NCc1oc(CC)nc1C [3-P15, N-[(2-ethyl-4-methyl-1,3-oxazol-5-yl)methyl]prop-2-enamide] | 86.7218%
Cc1cccc(CC(=O)CCl)c1 [10-I19, 1-chloro-3-(3-methylphenyl)propan-2-one] | 130.938%
C=CC(=O)Nc1cc(NC(=O)C2(OC)CCOC2)ccc1F (stereo not drawn) [3-D05, N-[4-fluoro-3-(prop-2-enamido)phenyl]-3-methoxyoxolane-3-carboxamide] | 96.8219%
COc1cccc(N2C(=O)C=CC2=O)c1 [10-K03, 1-(3-methoxyphenyl)-2,5-dihydro-1H-pyrrole-2,5-dione] | 124.375%
N#CC(=Cc1cccc(Cl)c1Cl)C(=O)NCCc1ccccc1 [8-J06, 2-cyano-3-(2,3-dichlorophenyl)-N-(2-phenylethyl)prop-2-enamide] | 0.6639%
COc1cc(NC(=O)C(C)Cl)cc(OC)c1 (stereo not shown) [4-I04, 2-chloro-N-(3,5-dimethoxyphenyl)propanamide] | 105.574%
CCCc1ccc(C(=O)CCl)cc1 [10-C04, 2-chloro-1-(4-propylphenyl)ethan-1-one] | 134.375%
CCN(CC)C(=O)c1ccc(NC(=O)CCl)cc1 [4-C05, 4-(2-chloroacetamido)-N,N-diethylbenzamide] | 84.9929%
N#CC(=Cc1ccc(Cl)c([N+](=O)[O-])c1)C(=O)N1CCCC1 [9-N05, 3-(4-chloro-3-nitrophenyl)-2-(pyrrolidine-1-carbonyl)prop-2-enenitrile] | 107.566%
C=CC(=O)N(C)CC(=O)N1CCC2(CC1)CC2c1nnc(C(C)C)o1 (stereo not shown) [2-N22, N-methyl-N-(2-oxo-2-{1-[5-(propan-2-yl)-1,3,4-oxadiazol-2-yl]-6-azaspiro[2.5]octan-6-yl}ethyl)prop-2-enamide] | 98.8686%
COc1ccc(-c2csc(NC(=O)CCl)n2)c(O)c1 [4-A11, 2-chloro-N-[4-(2-hydroxy-4-methoxyphenyl)-1,3-thiazol-2-yl]acetamide] | 1.1434%
CC(C)CNC(=O)c1ccccc1NC(=O)CCl [4-E04, 2-(2-chloroacetamido)-N-(2-methylpropyl)benzamide] | 88.4231%
CC(Cl)C(=O)C=C1N(C)c2ccccc2C1(C)C (stereo not shown) [10-J22, 3-chloro-1-(1,3,3-trimethyl-2,3-dihydro-1H-indol-2-ylidene)butan-2-one] | 134.063%
CC(NC(=O)C(C#N)=Cc1cccc(Cl)c1Cl)c1ccccc1 (stereo not shown) [9-N04, 2-cyano-3-(2,3-dichlorophenyl)-N-(1-phenylethyl)prop-2-enamide] | 0.5993%
CC(Cl)C(=O)N(Cc1nnc(-c2ccccc2Cl)o1)C1CC1 (stereo not shown) [5-B17, 2-chloro-N-{[5-(2-chlorophenyl)-1,3,4-oxadiazol-2-yl]methyl}-N-cyclopropylpropanamide] | 92.5319%
O=C(CCl)c1cn(-c2cccc(C(F)(F)F)c2)nn1 [10-C09, 2-chloro-1-{1-[3-(trifluoromethyl)phenyl]-1H-1,2,3-triazol-4-yl}ethan-1-one] | -0.3125%
NC(=O)Nc1ccc(C(=O)CCl)cc1 [10-J07, [4-(2-chloroacetyl)phenyl]urea] | 55.625%
CN1C=CC(=C(C#N)C(=O)CCl)C=C1 [10-G21, 4-chloro-2-(1-methyl-1,4-dihydropyridin-4-ylidene)-3-oxobutanenitrile] | 112.5%

Structure (SMILES) | % of control remaining
CCN(c1ccc(C(=O)CCl)cc1)S(C)(=O)=O [10-F04, N-[4-(2-chloroacetyl)phenyl]-N-ethylmethanesulfonamide] | 2.1875%
Cc1cc(C=C(C#N)C(=O)Nc2ccccc2)c(C)n1C1CC1 [8-E14, 2-cyano-3-(1-cyclopropyl-2,5-dimethyl-1H-pyrrol-3-yl)-N-phenylprop-2-enamide] | 129.793%
CNS(=O)(=O)c1cc(NC(=O)CCl)ccc1C [6-M07, 2-chloro-N-[4-methyl-3-(methylsulfamoyl)phenyl]acetamide] | 112.341%
COC(=O)c1cccc(C(=O)CCl)c1 [10-I11, methyl 3-(2-chloroacetyl)benzoate] | 61.5625%
COc1ccc(C2=NN(C(=O)CCl)C(c3ccc(F)cc3)C2)cc1 (stereo not shown) [4-M20, 2-chloro-1-[5-(4-fluorophenyl)-3-(4-methoxyphenyl)-4,5-dihydro-1H-pyrazol-1-yl]ethan-1-one] | 115.102%
C=CC(=O)N1CCC(Cn2nc(C)cc2C)CC1 [2-C17, 1-{4-[(3,5-dimethyl-1H-pyrazol-1-yl)methyl]piperidin-1-yl}prop-2-en-1-one] | 100.957%
Cc1ccc(NC(=O)CN2CCN(C(=O)CCl)CC2)cc1.Cl [4-D16, 2-[4-(2-chloroacetyl)piperazin-1-yl]-N-(4-methylphenyl)acetamide hydrochloride] | 131.872%
Cc1cc(C(=O)CCl)c(C)n1-c1ccc(Cl)c(Cl)c1 [10-D18, 2-chloro-1-[1-(3,4-dichlorophenyl)-2,5-dimethyl-1H-pyrrol-3-yl]ethan-1-one] | -0.3125%
Cc1cc(C(=O)CCl)c(C)n1-c1ccccn1 [10-C16, 2-chloro-1-[2,5-dimethyl-1-(pyridin-2-yl)-1H-pyrrol-3-yl]ethan-1-one] | 117.5%
O=C(CCl)Nc1c(Cl)cccc1C(F)(F)F [5-B04, 2-chloro-N-[2-chloro-6-(trifluoromethyl)phenyl]acetamide] | 82.3315%
C=CC(=O)Nc1ccccc1CCC(N)=O [1-A18, N-[2-(2-carbamoylethyl)phenyl]prop-2-enamide] | 117.099%
O=C(CCl)c1ccc(Cl)c(Cl)c1 [10-L16, 2-chloro-1-(3,4-dichlorophenyl)ethan-1-one] | 5%
O=C(CCl)N1c2ccccc2SCC1c1ccccc1 (stereo not shown) [4-M18, 2-chloro-1-(3-phenyl-3,4-dihydro-2H-1,4-benzothiazin-4-yl)ethan-1-one] | 9.528%
Cc1nn(C)c(C)c1NC(=O)C(C)Cl (stereo not shown) [6-C07, 2-chloro-N-(1,3,5-trimethyl-1H-pyrazol-4-yl)propanamide] | 84.6829%
CCNC(=O)C(C#N)=Cc1ccc(OC(F)F)cc1 [8-E05, 2-cyano-3-[4-(difluoromethoxy)phenyl]-N-ethylprop-2-enamide] | 113.527%
Cc1cc(C)cc(-c2cc(NC(=O)CCl)n(-c3ccccc3)n2)c1 [4-K04, 2-chloro-N-[3-(3,5-dimethylphenyl)-1-phenyl-1H-pyrazol-5-yl]acetamide] | 80.4192%
COc1ccc(C(=O)CCl)cc1Cl [10-D10, 2-chloro-1-(3-chloro-4-methoxyphenyl)ethan-1-one] | -0.3125%
O=C(CCl)N1N=C(c2cccs2)CC1c1ccc(F)cc1 (stereo not shown) [4-O20, 2-chloro-1-[5-(4-fluorophenyl)-3-(thiophen-2-yl)-4,5-dihydro-1H-pyrazol-1-yl]ethan-1-one] | 137.589%
CC(c1ccc(C(F)(F)F)cc1F)N(C)C(=O)CCl (stereo not shown) [7-P18, 2-chloro-N-{1-[2-fluoro-4-(trifluoromethyl)phenyl]ethyl}-N-methylacetamide] | 94.5055%
O=C1C=CC(=O)N1c1ccccc1F [10-D17, 1-(2-fluorophenyl)-2,5-dihydro-1H-pyrrole-2,5-dione] | 118.75%
Cc1cc(C)cc(-n2c(C)cc(C(=O)CCl)c2C)c1 [10-E04, 2-chloro-1-[1-(3,5-dimethylphenyl)-2,5-dimethyl-1H-pyrrol-3-yl]ethan-1-one] | 128.438%
O=C(CCl)NC(=O)c1ccc(OC(F)F)cc1 [5-J22, N-(2-chloroacetyl)-4-(difluoromethoxy)benzamide] | 106.011%
O=C(O)c1coc(C(=O)CCl)c1 [10-B07, 5-(2-chloroacetyl)furan-3-carboxylic acid] | 79.6875%
